# Source: PubChem
# CSC inhib: blocks cancer stem cells; inhibition, % at 7.5 µM; 300,000 compounds, 1.1% hits; cancer stem cell-like cells viability, luminescence; in the data active means inhibition above about 75%; inconclusive means no clear call, values can overlap the other calls; tested in HMLE shEcad cells
# Calb FLC: C. albicans growth modulation with fluconazole | AID 1979 | 300,000 compounds, 0.57% hits | growth inhibition, % (test concentration not listed) | C. albicans CaCi-2 (fluconazole-resistant clinical isolate) + fluconazole, Alamar Blue growth, 48 h;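 active means growth inhibition above about 58% in most replicates, limit read from the data, passing the limit was not always enough; inconclusive means exactly half the replicates above a set limit; inactive means most replicates below a set limit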;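 further: all wells also contain fluconazole at 8 µg/ml as a sub-toxic cotreatment; 0% = median of DMSO wells and 100% = median of geldanamycin control wells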
# PP5 inh: PP5 (human) phosphatase inhibition; purified PP5c, OMFP substrate fluorescence; P53041; 320,000 compounds, 0.18% hits; inhibition, % at 6.7 µM;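 active means inhibition above the campaign's mean inhibition across all tested compounds plus 3 SD, cut at about 9.5% in these data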;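 further: 0% = DMSO only and 100% = 100 µM cantharidin control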
# Target sequence (P53041 whole entry, looked up): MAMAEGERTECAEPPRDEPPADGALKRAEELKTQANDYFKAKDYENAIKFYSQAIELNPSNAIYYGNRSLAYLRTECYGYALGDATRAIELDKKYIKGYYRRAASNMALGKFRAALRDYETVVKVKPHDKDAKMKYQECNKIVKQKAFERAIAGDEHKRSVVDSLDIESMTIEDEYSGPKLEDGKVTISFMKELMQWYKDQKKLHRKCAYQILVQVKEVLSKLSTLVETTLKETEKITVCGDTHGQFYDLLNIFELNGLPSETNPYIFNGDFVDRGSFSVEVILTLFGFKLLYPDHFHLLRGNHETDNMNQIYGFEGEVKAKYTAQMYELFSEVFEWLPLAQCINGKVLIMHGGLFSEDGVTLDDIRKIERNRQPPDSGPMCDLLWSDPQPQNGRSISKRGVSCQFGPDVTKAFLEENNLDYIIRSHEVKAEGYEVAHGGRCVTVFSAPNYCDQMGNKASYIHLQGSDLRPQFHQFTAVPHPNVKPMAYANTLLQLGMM
# PP1 counter: blocks human PP1-alpha phosphatase, a PP5 counter-screen; purified PP1alpha, OMFP fluorescence; 320,000 compounds, 0.9% hits; P62136; inhibition, % at 6.7 µM; AID 2235;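 active means inhibition above the mean inhibition of all tested compounds plus 3 SD, computed separately for each screening campaign, cut at about 15% in these data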
# ALR H2O2 inh: human ALR oxidase inhibition via reduced H2O2. purified ALR, DTT oxidation, H2O2 HRP-luminol luminescence. inhibition, % (concentration not given with the values). 290,000 compounds, 3.8% hits. AID 485317;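 active means mean replicate inhibition above about 79%, with every replicate also reaching it, limit read from the data; inconclusive means only one of the two criteria met; inactive means mean below limit and not every replicate reaching it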
# * marks the source's active call; other numbers are inactive results; ? = inconclusive; / = no result shown; + = active, no number. Sampled rows, rich in hits. Any-hit rate of the full collection: about 5.4%.
SMILES,CSC inhib,Calb FLC,PP5 inh,PP1 counter,ALR H2O2 inh
O=C(Nc1ccc(Cl)c(Cl)c1)Nc1ccccc1NS(=O)(=O)c1cccs1,99*,31,1,3,28
CCS(=O)(=O)NCC(c1ccco1)N1CCN(c2ccccc2)CC1 (stereo not drawn),/,8,-1,-2,93*
COc1ccccc1N1CCN(CCN(C(=O)c2ccc(F)cc2)c2ccccn2)CC1,-7,/,2,-3,94*
COc1ccc(-c2sc3ccccc3c2/C=C/c2ccncc2)cc1,102*,/,/,/,-7
CC(C)n1cc(/C=N/Nc2ccc(C(=O)O)cc2)c2ccccc21,-17,-2,4,0,100*
COc1ccccc1/C=N/Nc1cc(C)nc2ccc(C)cc12,57,1,1,-3,99*
Cc1ccc(CNC(=O)C(Cc2ccccc2)NS(=O)(=O)c2ccc3c(c2)CCC(=O)N3)cc1 (stereo not drawn),-6,6,0,-5,-7
Cc1cc(C)cc(C(=O)NCC(=O)N(C)CCOc2ccccc2)c1,/,/,1,-3,0
COc1cccc(/C=N/NC(=O)CNC(=O)c2ccco2)c1O,4,-9,-1,-2,63
CC(C)c1nc(SCC(=O)Nc2ccc(N3CCOCC3)cc2)c2ccccc2n1,/,5,1,-4,99*
Cc1cc(Br)ccc1OCC(=O)NNC(=O)C(=O)Nc1ccccc1,6,89*,-3,0,-21
Oc1ccc(C2=NNC(=NCc3ccc4c(c3)OCO4)SC2)c(O)c1,68,-1,0,-3,95*
O=C1c2ccccc2C(=O)N1/N=C/c1ccc(O)c(O)c1O,/,2,/,/,/
Cc1ccc(NC(=O)CCC(=O)N/N=C/c2ccc(O)cc2)cc1,-10,-1,0,-2,95*
Cc1cc(NC(=O)c2sc(Nc3cccc(C(F)(F)F)c3)nc2N)no1,18,-10,0,6,/
Cc1oc(-c2ccccc2Cl)nc1CS(=O)CC(=O)NCc1cccs1 (stereo not drawn),-14,-2,2,2,/
COc1ccc(-n2c(SCC(=O)N3CCN(c4ccccc4)CC3)nc3c(c2=O)SCC3)cc1,-8,-5,2,1,/
O=C(Nc1ccc(Oc2cccnc2)nc1)c1ccc(C(F)(F)F)cc1,16,7,-2,-4,-4
c1ccc(CNC2=NCCCCC2)cc1,-2,-8,3,-5,-4
CCN(CC)c1ccc(NC(=O)c2ccco2)cc1,-1,-7,-2,-3,3
Cc1ccc(NS(=O)(=O)c2ccc(Cl)c(C(=O)Nc3ccccc3-c3nc4ccccc4[nH]3)c2)cc1C,+,4,3,3,-13
CCc1cccc(C)c1NC(=O)N(C)C1CCCCC1,-2,-2,0,-2,0
Cc1ccc(NC(=O)NNC(=O)c2cc3ccccc3cc2O)cc1C,-7,81*,1,14,4
COc1ccc(OC)c(C2C3=C(N=C4SCC(=O)N42)c2ccccc2CC3)c1 (stereo not drawn),/,?,3,2,-24
CCOC(=O)c1sc2cc([N+](=O)[O-])cc(SCCO)c2c1N,-7,10,1,0,-8
SMILES,CSC inhib,Calb FLC,PP5 inh,PP1 counter,ALR H2O2 inh
Cn1c(=O)c2[nH]c(Nc3ccccc3)nc2n(C)c1=O,7,2,1,2,89*
CCOC(=O)c1c(C)n(-c2ccc(C)cc2)c2ccc(OCC(O)CNCC3CCCO3)cc12 (stereo not drawn),118*,40,4,16*,-6
COc1ccc(CNCCNC(=O)c2nonc2N)cc1OC,-14,-14,3,2,-4
O=C(Nc1ccc(NC(=O)c2ccccc2Cl)cc1)c1cccnc1,-12,6,1,3,-1
COc1ccc(NC2CCCN(C(=O)COc3ccc(Cl)cc3C)C2)cc1OC (stereo not drawn),4,19,2,-3,96*
NC(=O)NC(=O)C(Nc1ccc(N2CCCCC2)cc1)c1ccccc1 (stereo not drawn),-1,-3,1,3,99*
COc1ccc(NC(=O)c2cc3ccccc3cc2O)cc1,87*,18,2,1,3
Cc1ccc(C(=O)CCC(=O)N2CCN(c3ccc(F)cc3)CC2)cc1,4,6,2,1,-11
CSCc1ccc(C(=O)N2CCCC(Nc3ccc(F)cc3)C2)o1 (stereo not drawn),18,-2,2,2,98*
CC(C)(C)NC(=O)Cn1c(SCC(=O)N2CCCCCC2)nc2ccccc21,-10,-8,1,-6,-16
c1ccc(CNc2ccccn2)cc1,4,3,1,-2,2
CCN1CCN(c2cc(C)c3cc(NC(=O)c4ccc(OC)c(OC)c4)ccc3n2)CC1,19,-3,1,-3,/
